From PubChem BioAssay (NCI)
Compounds without any hit were thinned out: in the full panel of roughly 83,000, 20% have a hit.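 Cells were grown in 96-well plates and exposed to the test compound at a single concentration for 48 hours; results are reported as percent growth, with values below 10 considered active.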 Unmarked numbers belong to inactive results. Calls of active or inactive are those of the source.

Experiments:
Experiment in all cases: NCI-60 one-dose screen, 48 h (100 = growth as untreated, 0 = no growth, -100 = all killed)
Details in all cases: 10 µM
NCI-H23 lung = tested on: NCI-H23 lung
NCI-H226 lung = tested on: NCI-H226 lung
HOP-62 NSCLC = tested on: HOP-62 NSCLC
NCI-H460 lung = tested on: NCI-H460 lung
HOP-92 NSCLC = tested on: HOP-92 NSCLC
NCI-H522 lung = tested on: NCI-H522 lung
A549/ATCC NSCLC = tested on: A549/ATCC NSCLC
786-0 renal = tested on: 786-0 renal
COLO 205 colon = tested on: COLO 205 colon

Compound | growth (NCI-H23 lung) | growth (NCI-H226 lung) | growth (HOP-62 NSCLC) | growth (NCI-H460 lung) | growth (HOP-92 NSCLC) | growth (NCI-H522 lung) | growth (A549/ATCC NSCLC) | growth (786-0 renal) | growth (COLO 205 colon)
CCC(CC)n1c(C)cc(=O)n1C(CC)CC | 101% | 99.1% | 96.1% | 103% | 99.9% | 106% | 101% | 105% | 115%
CC[N+](CC)=c1ccc2nc3c(cc(NCc4ccccc4)c4ccccc43)oc-2c1 | -76% (active) | -34.4% (active) | -99.6% (active) | -66.4% (active) | -7.03% (active) | -82.3% (active) | -90.2% (active) | -62.7% (active) | -89.4% (active)
CN(C)CCCOc1ccccc1NC1=C(Cl)C(=O)C(Nc2ccccc2OCCCN(C)C)=C(Cl)C1=O | -48.5% (active) | -81% (active) | -96.9% (active) | -20.6% (active) | -57.1% (active) | -67.2% (active) | -55.6% (active) | -95.4% (active) | -64.9% (active)
C=CCn1c(SCC(=O)Nc2ccc(C(=O)/C=C/c3cc(OC)c(OC)c(OC)c3)cc2)nnc1-c1cc(-c2ccc(Cl)cc2)nc2ccccc12 | 88.7% | 89.1% | 97.5% | 93.1% | 83% | 83.1% | 96.7% | 74.2% | 115%
COc1cc(-c2nn(-c3cccc(NC(=O)CCN4CCN(c5ccccc5)CC4)c3)cc2-c2ccncc2)ccc1Cl | 24.5% | 47.6% | 34.2% | 6.87% (active) | 4.23% (active) | 10.1% | 15.9% | 2.45% (active) | -36.9% (active)
C=CCn1c(SCC(=O)Nc2ccc(C(=O)/C=C/c3ccc(Cl)cc3)cc2)nnc1-c1cc(-c2ccccc2)nc2ccccc12 | 66.3% | 73.6% | 86.1% | 98.6% | 91.5% | 60.5% | 89.7% | 86.7% | 99.5%
O=C1c2ccccc2C(=O)c2c1ccc(C(Br)Br)c2Cl | 8.26% (active) | 80.4% | 96% | 78% | 42.7% | -72.9% (active) | 88.3% | -78.9% (active) | -33.4% (active)
O=S(=O)(O)c1cccc(Nc2ccc3ccccc3c2)c1 | 92% | 86.5% | 84.4% | 101% | 74.8% | 87.9% | 94.1% | 104% | 97.8%
CCNCC(=O)Nc1ccc(C(=O)OCC)cc1 | 99.9% | 109% | 90.5% | 99.5% | 113% | 88.7% | 103% | 89.6% | 108%
Cc1ccc(/C=C/C(=O)C(=O)/C=C/c2ccc(C)cc2)cc1 | 95.4% | 107% | 109% | 104% | 108% | 81.7% | 86.2% | 96.9% | 110%
COC1OC(COS(=O)OC)C(O)C(O)C1OS(=O)OC (stereo unspecified) | 101% | 95.7% | 104% | 101% | 108% | 98.5% | 103% | 106% | 110%
CNS(=O)(=O)Oc1ccc(-c2sc3cc(OS(=O)(=O)NC)ccc3c2C(=O)c2ccc(OCCN3CCCCC3)cc2)cc1 | 65.6% | 84.4% | 79.8% | 42.4% | 64.2% | 78.7% | 62.4% | 73.5% | 77.9%
COc1ccc2c(c1)C(=O)/C(=C/c1cccc(OCC(=O)c3ccc([N+](=O)[O-])cc3)c1)CO2 | -15% (active) | 70.5% | 77% | 73.9% | 60.9% | -53.4% (active) | 23.7% | 82.8% | 98.4%
COc1cc2cc(Oc3ccc(NC(=O)Nc4cccc(C(F)(F)F)c4)cc3)c(C)nc2cc1OC | 6.78% (active) | -23.5% (active) | 25% | 2.68% (active) | -29.5% (active) | -17.4% (active) | 3.09% (active) | 15.1% | -20.2% (active)
Cc1nn(-c2ccc(-c3ccc(OC(F)(F)F)cc3)cc2)c2nc(Cc3ccccc3)nc(N)c12 | 64.9% | 42.5% | 45.9% | 3.39% (active) | 59% | 73.7% | 16.7% | 5.79% (active) | 65.2%
CCOc1ccccc1/C=N/N1CCCCCC1 | 89.3% | 88.2% | 97.3% | 107% | 86.9% | 102% | 117% | 119% | 108%
COc1ccc(-c2cc(-c3ccc(Cl)cc3)nc(SCCCC(=O)NO)n2)cc1 | 0.964% (active) | -2.21% (active) | 5.55% (active) | 0.515% (active) | 1.25% (active) | -12.1% (active) | 5.47% (active) | 3.69% (active) | 2.04% (active)
CCOC(=O)c1cc(C(=O)c2cc(OC)c(OC)c(OC)c2)n2c1ccc1c3cccnc3ccc12 | 77.4% | 82.3% | 61.9% | 82.2% | 55.5% | 22.8% | 64% | 78.5% | 36.6%
COc1cc(C2C(C#N)=C(N)Oc3cc(O)ccc32)cc(OC)c1OC (stereo unspecified) | 30.7% | 68.4% | 53.2% | 9.65% (active) | 49.7% | 1.54% (active) | 21.4% | 40.6% | 8.35% (active)
CNC(=O)c1cn(C2CC2)c2cc(N3CCN(C(=O)c4cc(OC)c(OC)c(OC)c4)CC3)c(F)cc2c1=O | 93.7% | 93% | 90.8% | 106% | 92.3% | 90% | 94.6% | 93.4% | 105%
CS(=O)(=O)c1nccc(-c2c(-c3cccc(OCc4ccccc4)c3)nc3sccn23)n1 | 53.6% | 50.8% | 92.9% | 103% | 51.8% | 5.91% (active) | 106% | 86.3% | 88.4%
OCC1OC(n2ccc3c(NO)ncnc32)C(O)C1O (stereo unspecified) | -56.3% (active) | -10.3% (active) | -21.6% (active) | -27.7% (active) | -16.3% (active) | -30.1% (active) | -10.9% (active) | -7.13% (active) | -91.1% (active)
COc1ccc(-c2nnc(SCC(=O)Nc3ccc(C(=O)/C=C/c4ccccc4)cc3)n2-c2ccccc2)cc1OC | 80.8% | 50.4% | 102% | 37.1% | 78.4% | 53.8% | 51.9% | 67.1% | 56.1%
N#Cc1ccc(C(=O)CSc2nccc(Nc3ccc(C(=O)O)cc3)n2)cc1 | 100% | 101% | 108% | 104% | 104% | 94.4% | 102% | 104% | 110%
Nc1cc(Br)c(-c2nn3c(CCC(=O)c4nc5ccccc5[nH]4)nnc3s2)c(Br)c1 | 87.3% | 83.6% | 103% | 102% | 72.8% | 97.4% | 101% | 99.8% | 107%
O=C(CCNC(=O)c1nc(-c2ccccc2)n(-c2ccc(Cl)cc2)n1)NO | 101% | 96.7% | 83.7% | 104% | 108% | 82.4% | 88.6% | 96.2% | 94.8%
CC[C@@H](C(=O)[C@H](C)[C@H](O)[C@@H](C)[C@H]1O[C@H]([C@@H](CC)C(=O)O)CC[C@H]1C)C1O[C@]2(C=C[C@@H](O)[C@]3(CC[C@@](C)([C@H]4CC[C@](O)(CC)[C@H](C)O4)O3)O2)[C@H](C)C[C@@H]1C (stereo partly specified) | 13.4% | 21.4% | 36.9% | 11.4% | 24% | -4.35% (active) | 20.8% | 27.1% | 8.73% (active)
CC(C)(C)c1nn(-c2ccccc2)c2c1CC1(CN2Cc2ccc(Cl)cc2)C(=O)c2ccccc2C1=O | 80.8% | 81.9% | 102% | 90.7% | 54.8% | 80.3% | 70.7% | 86.7% | 117%
CC[C@@H](C(=O)[C@H](C)[C@H](O)[C@@H](C)[C@H]1O[C@H]([C@@H](CC)C(=O)N(CC)CC)CC[C@H]1C)C1O[C@]2(C=C[C@@H](O)[C@]3(CC[C@@](C)([C@H]4CC[C@](O)(CC)[C@H](C)O4)O3)O2)[C@H](C)C[C@@H]1C (stereo partly specified) | 18.6% | 7.49% (active) | 16.7% | 12.5% | -26.2% (active) | 5.16% (active) | 20.9% | 33.5% | -20.2% (active)
